Screens: PubChem BioAssay, several laboratories
SENP6 block – blocks the human protease SENP6. Q9GZR1. Recombinant SENP6 catalytic domain, aminoluciferin luminescence. inhibition, % at 10 µM. 330,000 tested, 1.8% active;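 active = inhibition above about 50% at the single tested dose, limit read from the data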
HSP90 inh – blocks HSP90-mediated luciferase refolding in reticulocyte lysate; Rabbit reticulocyte lysate, luciferase refolding luminescence, 3 h; inhibition, % at 5.6 µM; 290,000 tested, 0.91% active;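 active = inhibition above the screen-wide mean plus 3 SD, computed separately per campaign, cut at about 16% in these data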;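 also: inhibitors lower the luminescence because luciferase stays unfolded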
SENP8 block-1 – inhibitors of human SENP8 protease; 360,000 tested, 0.64% active; Q96LD8; AID 602440; inhibition, % at 20 µM; recombinant SENP8, Nedd8 substrate fluorescence; in the data active = inhibition mostly above about 40%, no sharp cut-off; inactive = mostly below about 27%
SENP8 block-2 – blocks the human protease SENP8. inhibition, % at 10 µM. 330,000 tested, 1.2% active. purified SENP8, Z-RLRGG-aminoluciferin cleavage, luminescence. Q96LD8; in the data active = inhibition above about 50%
LGR2 inh – inhibitors of bursicon-induced Drosophila LGR2 receptor cAMP signaling | HEK293 LGR2, CRE-luciferase, bursicon-stimulated, 4 h | inhibition, % at 9.99 µM | 380,000 tested, 0.35% active | AID 720647;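 active = drop in luminescence signal, shown as inhibition above about 50% in the replicate tests, limit read from the data, passing the limit was not always enough; inconclusive = probably only some replicates passing the limit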;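 also: agonist challenge used bursicon conditioned medium at about half maximal strength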
SENP7 inh – blocks the human protease SENP7; recombinant SENP7, Z-RLRGG-aminoluciferin luminescence, 40 min; inhibition, % at 5 µM; 330,000 tested, 1.5% active; AID 434973;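 active = inhibition above about 50% at the single test dose, limit read from the data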
Target sequence (Q9BQF6 706-1050 limits assumed): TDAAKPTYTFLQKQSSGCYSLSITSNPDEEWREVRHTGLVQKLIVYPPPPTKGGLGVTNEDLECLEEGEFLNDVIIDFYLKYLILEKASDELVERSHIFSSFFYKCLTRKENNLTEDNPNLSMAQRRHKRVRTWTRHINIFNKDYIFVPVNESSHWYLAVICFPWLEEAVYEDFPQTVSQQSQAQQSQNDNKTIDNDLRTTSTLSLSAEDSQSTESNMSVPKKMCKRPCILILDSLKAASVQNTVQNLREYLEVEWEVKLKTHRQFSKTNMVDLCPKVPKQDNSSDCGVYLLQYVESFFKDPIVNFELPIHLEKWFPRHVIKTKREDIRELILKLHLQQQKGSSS
HSP90 confirm – HSP90 inhibition, confirmation assay; shares compounds with HSP90 inh; rabbit reticulocyte lysate, luciferase refolding luminescence, 3 h; inhibition, % at 5.9 µM; 2,300 tested, 64% active; in the data active = inhibition above about 18%
luciferase ctr – firefly luciferase inhibition, HSP90 counter-screen. shares compounds with HSP90 inh. purified native firefly luciferase, luminescence. inhibition, % at 5.9 µM. 2,300 tested, 48% active;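 active = inhibition above the mean inhibition of all tested sample wells plus 3 SD, cut at about 10% in these data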
A number is an active result; n = inactive; u = inconclusive; x = no result given. Shown are actives, neighbours in structure and some others; about 2.3% of the full set was active somewhere.

SMILES	SENP6 block	HSP90 inh	SENP8 block-1	SENP8 block-2	LGR2 inh	SENP7 inh	HSP90 confirm	luciferase ctr
CCC(=O)Nc1nc(-c2ccc3c(c2)OCCO3)cs1	n	n	n	n	n	n	x	x
Cc1ccc(-n2[nH]c(=O)c(-c3ccccn3)c2C)cc1	n	70	n	n	94	n	81	76
O=c1c2ccccc2ncn1Cc1cccc2ccccc12	n	n	n	n	n	n	x	x
Cc1cc(O)ccc1Nc1nc(-c2cccnc2)cs1	n	n	n	n	n	n	x	x
COc1ccc(C(=O)Nc2ccc(NC(=O)c3ccco3)cc2)cc1	n	n	n	n	n	n	x	x
COc1ccc(S(=O)(=O)Nc2ccc3c(c2)C(=O)N([C@@H](C)CO)C[C@@H](C)[C@H](CN(C)S(=O)(=O)c2ccc(Cl)cc2)O3)cc1	x	x	x	x	n	x	x	x
COc1ccc(NC(=O)Nc2ccc3c(c2)C(=O)N([C@@H](C)CO)C[C@@H](C)[C@@H](CN(C)CC2CCCCC2)OCCCC[C@@H](C)O3)cc1	x	x	x	x	n	x	x	x
COc1ccccc1NC1=C(NC(C)=O)C(=O)c2ccccc2C1=O	x	n	n	x	n	x	x	x
O=C(NCc1ccccn1)[C@@H]1[C@@H](CO)[C@@H]2Cn3c(cccc3=O)[C@H]1N2CC1CCCC1	x	x	x	x	n	x	x	x
Cc1cc(C(=O)Cn2nnc3ccccc3c2=O)c(C)n1-c1ccccc1F	n	62	n	n	u	n	70	54
Cc1noc(C)c1S(=O)(=O)Nc1cccc2c1O[C@@H](CN(C)Cc1ccc3c(c1)OCO3)[C@@H](C)CN([C@@H](C)CO)C2=O	x	x	x	x	n	x	x	x
CCN1[C@@H]2Cn3c(ccc(-c4ccccc4F)c3=O)[C@H]1[C@@H](C(=O)N1CCCCC1)[C@@H]2CO	x	x	x	x	n	x	x	x
COc1ccc(N/C=C\C(=O)c2ccc3ccccc3c2)cc1	n	n	n	n	n	n	x	x
Cc1ccc(C(=O)OCC(=O)c2cc(C)n(CC3CCCO3)c2C)cc1 (stereo not drawn)	n	32	n	n	n	n	35	32
C=CCOc1ccc(C2NC(=S)NC3=C2CCc2ccccc23)cc1 (stereo not drawn)	n	20.2	n	n	x	n	42.1	51.6
COc1cc(C(=O)Nc2nc(C)c(Cc3ccc4c(c3)OCO4)s2)cc(OC)c1OC	n	n	n	n	n	n	x	x
Cc1cc(C(=O)COC(=O)c2ccccc2NCCO)c(C)n1CC1CCCO1 (stereo not drawn)	n	53	n	n	n	n	23	n
C=CCOc1c(CNc2cccc(C(=O)O)c2)cccc1OC	n	45	n	n	n	n	53	n
COc1ccc(-c2noc(C3CCCN(C(=O)Nc4ccccc4)C3)n2)cc1 (stereo not drawn)	n	19	n	n	n	n	n	n
CC(C)C#Cc1ccc2c(c1)O[C@@H](CN(C)Cc1cccnc1)[C@H](C)CN([C@@H](C)CO)S2(=O)=O	x	x	x	x	n	x	x	x
CN1C(=O)C2(C(C#N)=C(N)N(c3ccc(Cl)cc3)C3=C2C(=O)CC(C)(C)C3)c2ccccc21 (stereo not drawn)	n	37	n	n	x	n	n	n
Cn1cccc1/C=N/N1CCN(c2ccccc2)CC1	n	21	n	n	n	n	n	n
CC(=O)N(CCN1CCOCC1)Cc1cc2cc3c(cc2nc1Cl)OCO3	n	24	n	n	n	n	n	n
CCSc1nsc(NC(=O)Nc2ccccc2Cl)n1	x	x	n	x	n	x	x	x
Cc1noc(C)c1S(=O)(=O)N(C)C[C@H]1OCCCC[C@@H](C)Oc2ccc(NS(=O)(=O)c3ccccc3)cc2C(=O)N([C@H](C)CO)C[C@@H]1C	x	x	x	x	n	x	x	x
